From the supplement of paper PMC10849652
Targets with a hit are over-represented here; the source holds about 8,800 in all. About 0.5% of all pairs of compound and target were hits. A number with no mark means an inactive call.

Legend:
Assay in all cases: log2 fold change, soluble protein after heating vs DMSO (PISA); higher = thermal stabilisation; K562 lysate, 10 uM; active = over 0.2 and 3.5 SD of the protein, either way, in both replicates (recomputed)
[1] = compound: C#Cc1cccc(Nc2ncnc3cc(OCCOC)c(OCCOC)cc23)c1 [erlotinib]
In short: (§1)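 A 30 min treatment with 10 μM compound was applied to crude K562 extract at 1 mg/mL protein in PBS pH 7.4 with 1 mM MgCl2. Heating for 3 min spanned 48°C-58°C, after which aliquots were pooled, adjusted to 0.5% NP-40 at 4°C and spun at 21,000xg for 90 min. TMTpro 16plex LC-MS/MS of the supernatant, with channel sums equalised, gave values recorded as log-two fold change in thermal stability against solvent controls, from duplicates.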

[2] = compound: C/C(=N\NC(=O)C1=CC(=CC=C1)S(=O)(=O)N2CCOCC2)/C3=C(C=CC(=C3)Cl)O
In short: as §1

[3] = compound: C1=CC(=CC=C1C2=NC3=C(N2)C=C(C=C3)C(=O)N)OC4=CC=C(C=C4)Cl
In short: as §1

[4] = compound: C1=CC2=C(C=CC(=C2)/C=C\3/C(=O)NC(=NCC4=CC=CS4)S3)N=C1
In short: as §1

[5] = compound: C1=CC2=NC=CN=C2C=C1/C=C/3\C(=O)NC(=O)S3
In short: as §1

[6] = compound: C1=CC=C(C=C1)C2=NC(=C(N2)C3=CC=NC=C3)C4=CC(=C(C=C4)Cl)O
In short: as §1

[7] = compound: C1=CC=C2C(=C1)C3=NNC4=CC=CC(=C43)C2=O
In short: as §1

[8] = compound: C1CCN(C1)C(=O)NC2=CC=CC(=C2)NC3=NC=C(C(=N3)NCCC4=CN=CN4)Br
In short: as §1

[9] = compound: C1CN(CCC1(CC2=CC=C(C=C2)Cl)N)C3=NC=NC4=C3C=CN4
In short: as §1

[10] = compound: C1COCCN1CCN2C3=CC=CC=C3N=C2NC(=O)C4=CC(=CC=C4)[N+](=O)[O-] [IRAK-1-4 Inhibitor I]
In short: as §1

[11] = compound: C=CC(=O)N1CCC[C@@H](n2nc(-c3ccc(Oc4ccccc4)cc3)c3c(N)ncnc32)C1 [ibrutinib]
In short: as §1

[12] = compound: CC(=O)c1cnc2ccc(-c3cc(Cl)c(O)c(Cl)c3)nc2c1N[C@H]1CC[C@H](CN(C)C)CC1
In short: as §1

[13] = compound: CC(C)(C)Cn1c(N)nc2ccc(-c3[nH]c(C(C)(C)C)nc3-c3ccc(F)cc3)nc21 [ralimetinib]
In short: as §1

[14] = compound: CC(C)(O)CC(=O)NCCn1ccc2ncnc(Nc3ccc(Oc4cccc(C(F)(F)F)c4)c(Cl)c3)c21
In short: as §1

[15] = compound: CC(C)C1=C2N=C(C=C(N2N=C1)NCC3=CC=CC=C3)NCCCCCCN
In short: as §1

[16] = compound: CC1=C(C(CC(=O)N1)C2=CC=C(C=C2)C(F)(F)F)C(=O)NC3=C(C=C4C(=C3)C=NN4)F
In short: as §1

[17] = compound: CC1=C(C2=C(C=C1)C(=O)C3=CC=CC=C3N2CCCN)C
In short: as §1

[18] = compound: CC1=C(C=C(C=C1)NC(=O)C2=CC(=CC=C2)C(C)(C)C#N)NC3=CC4=C(C=C3)N=CN(C4=O)C
In short: as §1

[19] = compound: CC1=C(C=C(C=C1)NC(=O)C2=CC(=CC=C2)N(C)C)NC(=O)C3=CC=C(C=C3)O
In short: as §1

[20] = compound: CC1=CC=C(C=C1)SC2=C3C=C(SC3=CN=C2)C(=O)N
In short: as §1

Chain of UniProt O75521 (O75521 whole entry, looked up): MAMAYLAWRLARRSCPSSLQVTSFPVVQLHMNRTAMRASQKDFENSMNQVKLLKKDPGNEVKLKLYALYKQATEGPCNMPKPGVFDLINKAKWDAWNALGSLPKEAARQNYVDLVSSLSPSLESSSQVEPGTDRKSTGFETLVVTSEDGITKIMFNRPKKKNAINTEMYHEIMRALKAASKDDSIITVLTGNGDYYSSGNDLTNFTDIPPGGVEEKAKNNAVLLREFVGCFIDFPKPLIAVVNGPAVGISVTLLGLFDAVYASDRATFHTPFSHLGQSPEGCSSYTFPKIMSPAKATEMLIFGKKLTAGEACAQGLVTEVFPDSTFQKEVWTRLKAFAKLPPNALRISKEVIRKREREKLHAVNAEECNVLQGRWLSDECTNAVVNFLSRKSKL
Chain of UniProt Q9NWS6 (Q9NWS6 whole entry, looked up): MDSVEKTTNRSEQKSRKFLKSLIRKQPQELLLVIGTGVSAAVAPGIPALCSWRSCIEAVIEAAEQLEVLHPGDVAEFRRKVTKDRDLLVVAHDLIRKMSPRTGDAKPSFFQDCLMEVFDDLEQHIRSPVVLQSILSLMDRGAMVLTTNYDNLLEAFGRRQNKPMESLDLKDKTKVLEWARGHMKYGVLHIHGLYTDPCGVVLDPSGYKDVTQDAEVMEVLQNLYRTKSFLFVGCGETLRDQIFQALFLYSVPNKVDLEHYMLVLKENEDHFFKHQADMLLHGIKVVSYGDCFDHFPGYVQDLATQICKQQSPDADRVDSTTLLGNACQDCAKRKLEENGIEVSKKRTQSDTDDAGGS
Chain of UniProt Q9NR50 (Q9NR50 whole entry, looked up): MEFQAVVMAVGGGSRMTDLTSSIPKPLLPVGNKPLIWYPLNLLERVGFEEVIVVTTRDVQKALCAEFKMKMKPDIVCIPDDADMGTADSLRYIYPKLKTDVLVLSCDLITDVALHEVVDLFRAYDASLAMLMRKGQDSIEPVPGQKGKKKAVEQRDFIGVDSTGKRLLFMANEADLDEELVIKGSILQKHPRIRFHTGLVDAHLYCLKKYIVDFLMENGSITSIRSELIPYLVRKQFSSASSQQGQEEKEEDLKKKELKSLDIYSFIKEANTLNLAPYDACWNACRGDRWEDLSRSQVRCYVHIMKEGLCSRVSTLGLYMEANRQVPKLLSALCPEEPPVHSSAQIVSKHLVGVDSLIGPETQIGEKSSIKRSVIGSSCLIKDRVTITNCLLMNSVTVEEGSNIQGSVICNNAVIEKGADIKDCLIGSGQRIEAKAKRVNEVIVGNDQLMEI
Chain of UniProt Q92889 (Q92889 whole entry, looked up): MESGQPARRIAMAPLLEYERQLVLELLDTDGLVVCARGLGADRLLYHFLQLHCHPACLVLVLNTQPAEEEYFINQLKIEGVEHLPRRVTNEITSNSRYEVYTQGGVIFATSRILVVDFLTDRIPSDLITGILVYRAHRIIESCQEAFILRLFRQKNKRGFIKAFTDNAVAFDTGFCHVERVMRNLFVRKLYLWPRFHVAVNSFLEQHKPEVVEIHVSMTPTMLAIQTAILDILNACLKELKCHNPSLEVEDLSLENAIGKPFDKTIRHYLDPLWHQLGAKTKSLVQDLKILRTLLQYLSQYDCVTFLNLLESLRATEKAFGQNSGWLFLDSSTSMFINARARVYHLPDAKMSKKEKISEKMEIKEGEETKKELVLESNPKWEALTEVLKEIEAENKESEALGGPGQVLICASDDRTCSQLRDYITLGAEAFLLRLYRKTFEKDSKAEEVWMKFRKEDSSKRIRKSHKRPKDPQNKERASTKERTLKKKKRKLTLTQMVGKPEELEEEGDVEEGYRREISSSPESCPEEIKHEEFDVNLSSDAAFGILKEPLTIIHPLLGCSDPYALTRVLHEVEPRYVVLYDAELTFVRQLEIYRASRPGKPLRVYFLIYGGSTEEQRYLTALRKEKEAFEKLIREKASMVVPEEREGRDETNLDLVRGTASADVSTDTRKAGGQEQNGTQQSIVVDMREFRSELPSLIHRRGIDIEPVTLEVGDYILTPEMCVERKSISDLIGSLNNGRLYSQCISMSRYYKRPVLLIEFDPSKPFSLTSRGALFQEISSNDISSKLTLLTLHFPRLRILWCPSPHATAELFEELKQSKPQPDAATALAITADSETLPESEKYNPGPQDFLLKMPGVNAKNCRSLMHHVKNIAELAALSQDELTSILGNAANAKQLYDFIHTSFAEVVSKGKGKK
Chain of UniProt Q6PIJ6 (Q6PIJ6 whole entry, looked up): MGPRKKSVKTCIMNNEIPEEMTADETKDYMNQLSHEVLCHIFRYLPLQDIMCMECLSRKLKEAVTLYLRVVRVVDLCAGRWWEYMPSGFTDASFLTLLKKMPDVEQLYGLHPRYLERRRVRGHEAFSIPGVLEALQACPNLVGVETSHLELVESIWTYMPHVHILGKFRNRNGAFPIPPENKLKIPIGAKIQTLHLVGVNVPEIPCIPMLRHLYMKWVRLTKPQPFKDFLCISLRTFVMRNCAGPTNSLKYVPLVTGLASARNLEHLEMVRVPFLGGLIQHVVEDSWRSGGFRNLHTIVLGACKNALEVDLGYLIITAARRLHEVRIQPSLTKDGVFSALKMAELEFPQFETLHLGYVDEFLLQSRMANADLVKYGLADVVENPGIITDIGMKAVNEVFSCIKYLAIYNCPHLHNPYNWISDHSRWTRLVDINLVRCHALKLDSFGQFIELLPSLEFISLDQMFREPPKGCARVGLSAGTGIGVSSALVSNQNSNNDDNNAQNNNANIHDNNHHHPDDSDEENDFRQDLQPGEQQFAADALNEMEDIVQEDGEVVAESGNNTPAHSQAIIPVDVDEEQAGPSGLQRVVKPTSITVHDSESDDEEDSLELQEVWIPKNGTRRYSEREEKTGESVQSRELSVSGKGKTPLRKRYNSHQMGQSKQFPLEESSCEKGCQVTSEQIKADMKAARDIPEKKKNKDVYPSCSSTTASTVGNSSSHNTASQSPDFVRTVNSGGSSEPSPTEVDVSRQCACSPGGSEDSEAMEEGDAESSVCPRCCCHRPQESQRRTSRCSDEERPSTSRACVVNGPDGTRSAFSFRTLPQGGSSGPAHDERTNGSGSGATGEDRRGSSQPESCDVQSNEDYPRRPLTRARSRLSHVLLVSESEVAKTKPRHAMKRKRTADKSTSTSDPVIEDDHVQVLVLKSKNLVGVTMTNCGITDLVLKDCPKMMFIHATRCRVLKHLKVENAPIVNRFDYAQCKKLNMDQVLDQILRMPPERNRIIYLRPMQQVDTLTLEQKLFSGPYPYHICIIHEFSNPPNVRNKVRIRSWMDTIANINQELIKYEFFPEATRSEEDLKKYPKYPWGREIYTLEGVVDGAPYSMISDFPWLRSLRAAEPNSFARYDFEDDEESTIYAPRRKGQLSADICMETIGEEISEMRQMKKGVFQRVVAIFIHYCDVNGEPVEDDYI
Chain of UniProt P57678 (P57678 whole entry, looked up): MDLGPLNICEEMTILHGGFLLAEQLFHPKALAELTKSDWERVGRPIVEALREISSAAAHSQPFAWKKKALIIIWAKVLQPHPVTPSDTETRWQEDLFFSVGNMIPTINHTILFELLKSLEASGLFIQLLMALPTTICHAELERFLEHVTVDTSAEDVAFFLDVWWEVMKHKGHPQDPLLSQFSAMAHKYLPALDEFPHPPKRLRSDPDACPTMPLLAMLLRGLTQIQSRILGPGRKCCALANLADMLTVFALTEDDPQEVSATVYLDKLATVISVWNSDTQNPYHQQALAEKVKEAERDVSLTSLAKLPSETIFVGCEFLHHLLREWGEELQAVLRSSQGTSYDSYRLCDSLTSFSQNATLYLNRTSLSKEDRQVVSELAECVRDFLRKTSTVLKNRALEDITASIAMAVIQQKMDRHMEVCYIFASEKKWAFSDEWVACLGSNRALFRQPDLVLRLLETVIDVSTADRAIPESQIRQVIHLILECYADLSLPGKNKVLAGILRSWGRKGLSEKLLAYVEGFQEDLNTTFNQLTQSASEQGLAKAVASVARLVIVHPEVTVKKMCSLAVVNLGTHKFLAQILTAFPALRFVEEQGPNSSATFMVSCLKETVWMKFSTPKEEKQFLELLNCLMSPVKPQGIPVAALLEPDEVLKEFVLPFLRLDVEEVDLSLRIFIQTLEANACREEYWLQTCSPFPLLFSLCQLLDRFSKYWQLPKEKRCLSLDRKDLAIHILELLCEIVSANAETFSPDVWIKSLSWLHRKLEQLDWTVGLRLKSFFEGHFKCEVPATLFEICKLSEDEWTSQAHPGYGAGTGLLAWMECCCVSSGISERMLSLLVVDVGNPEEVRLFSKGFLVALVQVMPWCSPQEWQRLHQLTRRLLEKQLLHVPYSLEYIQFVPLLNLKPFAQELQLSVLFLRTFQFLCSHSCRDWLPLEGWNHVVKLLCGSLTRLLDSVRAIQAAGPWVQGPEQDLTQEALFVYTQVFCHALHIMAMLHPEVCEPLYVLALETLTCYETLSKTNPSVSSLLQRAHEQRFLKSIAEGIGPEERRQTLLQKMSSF
Chain of UniProt Q9NSD9 (Q9NSD9 whole entry, looked up): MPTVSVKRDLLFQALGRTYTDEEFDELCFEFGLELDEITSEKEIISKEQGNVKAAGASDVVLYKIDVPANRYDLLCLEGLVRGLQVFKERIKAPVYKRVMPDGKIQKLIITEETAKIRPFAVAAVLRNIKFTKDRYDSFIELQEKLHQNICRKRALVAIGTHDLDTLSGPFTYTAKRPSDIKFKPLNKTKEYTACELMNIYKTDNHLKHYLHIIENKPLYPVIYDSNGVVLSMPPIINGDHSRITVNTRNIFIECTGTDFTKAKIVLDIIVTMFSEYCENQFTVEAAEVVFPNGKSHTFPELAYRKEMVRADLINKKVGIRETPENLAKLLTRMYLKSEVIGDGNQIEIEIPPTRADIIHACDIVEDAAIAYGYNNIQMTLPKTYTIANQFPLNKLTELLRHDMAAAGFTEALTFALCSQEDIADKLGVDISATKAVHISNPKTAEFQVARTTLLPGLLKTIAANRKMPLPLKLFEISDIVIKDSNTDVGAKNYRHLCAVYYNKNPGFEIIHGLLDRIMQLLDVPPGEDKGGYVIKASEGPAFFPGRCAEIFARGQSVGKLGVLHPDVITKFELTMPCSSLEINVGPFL

Target	log2 fold change [1]	log2 fold change [2]	log2 fold change [3]	log2 fold change [4]	log2 fold change [5]	log2 fold change [6]	log2 fold change [7]	log2 fold change [8]	log2 fold change [9]	log2 fold change [10]	log2 fold change [11]	log2 fold change [12]	log2 fold change [13]	log2 fold change [14]	log2 fold change [15]	log2 fold change [16]	log2 fold change [17]	log2 fold change [18]	log2 fold change [19]	log2 fold change [20]
ERAL1 (UniProt O75616)	-0.016	-0.003	0.05	-0.014	0.03	0.015	-0.027	-0.041	-0.047	-0.042	0.052	-0.042	0.03	0.011	-0.007	0.047	0.03	0.014	0.045	0.018
FDX2 (UniProt Q6P4F2)	-0.051	0.063	0.044	0.065	-0.009	-0.041	-0.054	-0.402	-0.17	0.05	0.056	-0.025	-0.047	-0.194	-0.039	0.01	-0.018	0.015	0.05	0.006
ERCC4 (UniProt Q92889)	-0.008	-0.04	0.033	0.015	-0.021	-0.003	-0.096	-0.006	0.051	0.029	-0.02	0.027	-0.028	0.006	0.059	-0.021	-0.029	0.013	0.025	-0.054
FAM118A (UniProt Q9NWS6)	0.03	-0.03	-0.016	0.022	0.029	0.012	-0.006	0.021	0.048	0.051	-0.024	0.01	0.041	-0.052	-0.01	-0.004	-0.052	0.015	0.014	-0.004
EIF2B3 (UniProt Q9NR50)	0.01	0.029	-0.019	-0.009	0.024	0.001	-0.003	0.014	0.018	-0.01	0.007	0.02	0.011	0.005	0.004	-0.004	-0.007	0.043	0.021	-0.004
EIF2B4 isoform 2 (UniProt Q9UI10)	0.031	0.027	0.008	0.041	0.009	0.013	-0.04	-0.006	-0.008	0.03	0.011	0.011	0.009	-0.005	-0.036	-0.004	-0.036	0.001	-0.005	0.04
EAPP (UniProt Q56P03)	0.012	0.349 (active)	0.018	0.098	0.073	0.011	-0.094	0.024	0.103	-0.014	-0.105	0.025	-0.1	-0.059	-0.035	0.037	-0.037	-0.015	0.052	-0.042
FBXO38 (UniProt Q6PIJ6)	0.102	0.041	0.013	-0.047	-0.041	0.06	0.077	-0.06	0.021	-0.052	-0.042	0.063	0.083	0.009	-0.078	-0.037	-0.073	-0.098	0.009	0.175
EDARADD (UniProt Q8WWZ3)	0.013	-0.022	0.045	0.019	-0.027	0.049	-0.03	-0.035	-0.064	0.031	0.22	-0.019	-0.003	-0.071	-0.008	-0.007	0.062	0.041	0.017	-0.035
EIF2D (UniProt P41214)	0.048	0.019	-0.017	0.054	0.001	0.008	-0.016	0.025	0.021	-0.023	0.011	-0.017	0.018	0.026	0.03	-0.005	-0.03	-0.004	0.016	0.01
ECI2 (UniProt O75521)	0.032	0.01	0.024	-0.011	0.022	-0.019	-0.111	-0.03	0.045	0.054	0.01	-0.027	-0.033	-0.049	-0.015	-0.013	-0.008	0.013	0.007	0
GEMIN4 (UniProt P57678)	0.023	-0.029	-0.036	0.046	0.038	-0.017	-0.032	-0.004	0.018	-0.023	0.003	-0.028	0.056	0.001	0.051	0.007	-0.048	-0.005	0.059	0.011
EIF2B5 (UniProt Q13144)	0.015	-0.052	-0.017	0.011	0.03	-0.011	-0.054	0.006	0.007	0.027	0	0.008	0.027	-0.018	0.008	-0.019	0.012	-0.031	0.008	0.02
EEF1A1, A0A087WVQ9	0.029	-0.049	0.054	-0.069	-0.016	-0.035	-0.072	-0.019	-0.001	0.03	0.085	0.019	-0.006	0.019	-0.007	0.091	0	-0.023	-0.006	0.004
GABPB1 (UniProt Q06547)	-0.004	0.033	0.012	0.028	0.035	0.016	-0.009	0.026	-0.008	-0.042	-0.106	-0.012	0.021	0.014	0	0.013	-0.026	0.003	0.071	0.024
FARSB (UniProt Q9NSD9)	-0.004	0.019	-0.007	-0.01	-0.02	0.039	-0.021	-0.004	0.011	-0.027	0.021	-0.013	-0.006	0.016	0.004	-0.023	0.007	0.033	0.008	0.03
